Hits are enriched below; roughly 3.1% of the tested compounds scored in any of these assays.
BoNT A protease = blocks Botulinum neurotoxin A light chain protease; multiplex microsphere protease substrate cleavage, flow cytometry; 0.17% of 360,000 active; AID 588499; inhibition, % at 10 µM; note: plate controls were buffer without enzyme for full effect and enzyme alone for no effect
PriA SSB inh = inhibitors of Klebsiella pneumoniae PriA binding to SSB C-terminal tail | 0.6% of 430,000 active | inhibition, % at 33 µM | AlphaScreen SSBct-PriA binding, biotinylated peptide | AID 1272365; in the data active = inhibition mostly above about 37%, no sharp cut-off; inactive = mostly below about 20%;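 note: plate controls were negative control peptide for no effect and reference peptide for full effect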
BoNT F protease = inhibitors of Botulinum neurotoxin F light chain protease; inhibition, % at 10 µM; AID 588497; 0.22% of 360,000 active; Multiplex microsphere protease cleavage assay, flow cytometry; in the data active = inhibition above about 35%, passing the limit was not always enough; inconclusive = no clear call, values can overlap the other calls; note: plate controls were buffer without enzyme for full effect and enzyme alone for no effect
Anthrax LF inh2 = blocks Bacillus anthracis lethal factor protease. inhibition, % at 10 µM. 0.12% of 360,000 active. multiplex microsphere protease cleavage assay, LF; note: plate controls were buffer without enzyme for full effect and enzyme alone for no effect
Target sequence (P15917 whole entry, looked up): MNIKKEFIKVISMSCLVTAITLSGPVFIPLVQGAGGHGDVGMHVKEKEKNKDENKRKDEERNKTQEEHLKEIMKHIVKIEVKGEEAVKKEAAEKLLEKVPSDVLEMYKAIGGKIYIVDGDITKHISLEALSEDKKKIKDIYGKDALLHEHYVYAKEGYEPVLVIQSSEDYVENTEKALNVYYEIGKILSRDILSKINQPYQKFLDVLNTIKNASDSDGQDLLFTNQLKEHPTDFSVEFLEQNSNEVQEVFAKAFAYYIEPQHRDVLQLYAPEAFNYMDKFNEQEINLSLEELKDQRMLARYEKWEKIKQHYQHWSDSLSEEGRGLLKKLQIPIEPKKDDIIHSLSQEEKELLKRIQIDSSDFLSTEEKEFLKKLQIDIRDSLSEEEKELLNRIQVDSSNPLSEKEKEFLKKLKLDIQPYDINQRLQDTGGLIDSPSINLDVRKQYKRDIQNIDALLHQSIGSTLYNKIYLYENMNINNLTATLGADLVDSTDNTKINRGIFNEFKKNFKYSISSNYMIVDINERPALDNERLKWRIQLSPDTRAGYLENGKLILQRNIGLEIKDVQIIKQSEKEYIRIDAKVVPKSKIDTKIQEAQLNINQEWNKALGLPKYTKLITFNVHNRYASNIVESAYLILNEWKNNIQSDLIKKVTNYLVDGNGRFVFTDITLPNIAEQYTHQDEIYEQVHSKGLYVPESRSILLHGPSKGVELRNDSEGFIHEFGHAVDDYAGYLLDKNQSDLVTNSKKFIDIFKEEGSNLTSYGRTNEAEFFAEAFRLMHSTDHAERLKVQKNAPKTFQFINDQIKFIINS
Bead autofluor = flagged as autofluorescent in microsphere protease counterscreen. compound autofluorescence counterscreen, microsphere flow cytometry; stronger effect = higher value. fluorescence intensity (test concentration not listed). 3.1% of 360,000 active; in the data active = fluorescence intensity above about 16000; inconclusive = no clear call, values can overlap the other calls
* hit, by the source's call; ? = inconclusive; . = not tested or not shown; ! = not confirmed by another sample. Cut-off read from the data, not from the text of the source, unless noted: active = inhibition above about 30%; inconclusive = no clear call, values can overlap the other calls; inactive = below that.

SMILES | BoNT A protease | PriA SSB inh | BoNT F protease | Anthrax LF inh2 | Bead autofluor
COc1ccc(Cl)cc1NC(=O)CN(C)C(=O)CCC(=O)c1cc(C)sc1C | . | 15 | . | . | .
O=C(CNS(=O)(=O)c1ccc2ccccc2c1)OCC(=O)c1ccc(Br)s1 | 5 | 4 | 7 | -2 | 18275*
O=C(OCc1nc2ccccc2s1)c1ccc(Br)s1 | -1 | -12 | -3 | 2 | 23134*
CCCOc1cc(N)ccc1C(=O)OCCN(CC)CC | 0 | 4 | 3 | -2 | 6336
O=C(CN1CCCCC1)N/N=C/c1ccc(Cl)cc1Cl | 3 | . | 42* | 3 | 3971
O=C(NC1CC1)c1nc2c(nnn2Cc2ccccc2Cl)c(=O)[nH]1 | -1 | -1 | 2 | 8 | 7900
COC(=O)CNC(=O)CNC(=O)c1nn(-c2ccc(OC)c(Cl)c2)c(=O)c2ccccc12 | -1 | -5 | -24 | -1 | 3532
Cc1ccc(S(=O)(=O)c2nc(S(=O)(=O)c3ccccc3)sc2NCc2cccs2)cc1 | . | -6 | . | . | .
Cc1cccc(OCCCC(=O)NCc2ccco2)c1 | ? | -11 | -1 | 1 | 17050*
COc1cc(OC)cc(C(=O)NC(C(=O)Nc2ccc3nc(C)sc3c2)C(C)C)c1 (stereo not drawn) | 0 | -13 | 0 | -10 | 7926
N#Cc1c(SCC(N)=O)nsc1SCc1ccc(Cl)cc1 | ? | -12 | -1 | -3 | 22700*
Cc1cccc(Nc2nc(-c3ccccn3)cs2)n1 | -3 | 95* | -18 | -1 | 10704
COc1ccc(OCC(O)Cn2c(C(F)(F)F)nc3ccccc32)cc1 (stereo not drawn) | . | -6 | . | . | .
CN1CCN(C(CNC(=O)Nc2ccc3c(c2)OCO3)c2ccc3c(c2)CCN3C)CC1 (stereo not drawn) | . | 20 | . | . | .
O=C(c1csc(Nc2ccccc2)n1)N1CCN(c2ccccc2)CC1 | . | 21* | . | . | .
CC1(C)C(=O)OC(c2cccs2)C(C)(C)C1=O (stereo not drawn) | 0 | -8 | 0 | -5 | 19729*
Cc1cccc(NC(=O)c2cccc(N3C(=O)C4C5CCC(C5)C4C3=O)c2)c1C (stereo not drawn) | ? | -27 | 8 | -9 | 18603*
O=C(NN=Cc1ccc([N+](=O)[O-])o1)c1cc(-c2cccc(Br)c2)nc2ccccc12 | . | 19 | . | . | .
Cc1nc2c(n1O)CCC/C2=N\O | 0 | . | 4 | -2 | 3266
O=C(O)CCNS(=O)(=O)c1ccc(Oc2ccccc2Cl)cc1 | -2 | -3 | -2 | -3 | 17172*
O=S(=O)(NCCc1ccncc1)c1ccc(F)cc1 | 4 | -19 | -11 | -4 | 3248
COc1ccccc1NC(=O)CN(Cc1ccco1)C(=O)c1cncc(Br)c1 | 0 | -12 | 6 | 0 | 4219
CN1CCc2c(c3c(n2C)CCN(C)C3c2ccc(F)cc2)C1c1ccc(F)cc1 (stereo not drawn) | 0 | -4 | -1 | -2 | 8152
CCCCOC(=O)C1=C(C)Nc2ncnn2C1c1cc(OC)c(OC)cc1OC (stereo not drawn) | 0 | 8 | -1 | -1 | 23316*
O=C(Oc1c(CN2CCOCC2)cc(Cl)c2cccnc12)c1cccs1 | -1 | 91*! | -6 | 0 | 3987
SMILES | BoNT A protease | PriA SSB inh | BoNT F protease | Anthrax LF inh2 | Bead autofluor
CCc1ccc(NC(=O)N(Cc2ccco2)C(C)c2cccs2)cc1 (stereo not drawn) | -2 | -14 | -8 | -4 | 8046
O=S(=O)(Cc1cc(F)ccc1F)NCC1(c2cccs2)CCOCC1 | . | -5 | . | . | .
COc1ccc(NS(=O)(=O)c2cccc(C(=O)NCC(c3ccc(OC)cc3)N3CCCCC3)c2)cc1 (stereo not drawn) | -1 | 12 | -10 | -3 | 7419
O=C(NCCOc1ccc2c(c1)OCO2)c1ccc([N+](=O)[O-])cc1 | . | -3 | . | . | .
O=C(c1cc(-c2ccc(Cl)cc2)on1)N1CCOCC1 | -3 | -4 | -2 | -2 | 21336*
CCSc1ccccc1C(=O)Nc1nnc(Cc2cccs2)o1 | . | 40* | . | . | .
S=C(NCc1ccccc1)Nc1cccc(Cl)c1 | 1 | -22 | -10 | 1 | 4062
Cc1cc(C(=O)Nc2nc(-c3ccccn3)cs2)n(C)n1 | . | 118* | . | . | .
COc1ccc(-c2cc3nc(C)cc(C)n3n2)cc1OC | . | -7 | . | . | .
Cc1nnc(NC(=O)/C=C/c2ccncc2)s1 | . | -9 | . | . | .
CCOC(=O)Nc1cccc(N2CCCS2(=O)=O)c1 | . | -7 | . | . | .
CC(C)NC(=O)c1ccc(-c2cc(C(F)(F)F)ccc2Cl)o1 | 0 | -16 | -3 | -2 | 22154*
N#Cc1nc(-c2ccccc2F)oc1NCc1ccccc1 | -1 | 19 | -10 | 3 | 5810
CC1CCCN(S(=O)(=O)c2ccc(C(=O)Nc3ccccc3-c3nc4ccccc4o3)cc2)C1 (stereo not drawn) | . | -9 | . | . | .
CCCCn1nnnc1NCc1cccs1 | 3 | -11 | 7 | -1 | 19115*
COc1ccc(N(C)S(=O)(=O)c2ccsc2-c2nc(-c3ccc(C)cc3)no2)cc1 | . | -12 | . | . | .
CCCC(=O)Nc1c(-c2cccs2)c(=O)c2ccccc2n1C | 2 | -21 | -1 | 0 | 21477*
CCOCCc1nnc(NC(=O)C(C)Oc2ccccc2)s1 (stereo not drawn) | 0 | -12 | -9 | 0 | 4670
COc1ccc(CCn2c(=S)[nH]c3cc(C(=O)NCc4ccccn4)ccc3c2=O)cc1OC | . | -11 | . | . | .
Oc1c(C2=NCCNC(C(F)(F)F)=C2)ccc2ccccc12 | -2 | 45* | -10 | -4 | 3156
CC(=NNc1ccc(Cl)nn1)c1ccccc1O | . | -6 | . | . | .
CC1(C)CC(=O)C2=C(C1)OC(N)=C(C#N)C2C#Cc1ccccc1 (stereo not drawn) | 1 | 8 | 6 | -2 | 2836
Oc1ccc(Br)c2cccnc12 | . | 52 | . | . | .
O=C1CCOc2cc(OCc3ccccc3)ccc21 | -4 | -36 | -6 | 1 | 21171*
O=C1C(c2ccc(F)cc2)N(CC2COc3ccccc3O2)C(=O)CN1C1CCCCC1 (stereo not drawn) | 0 | -10 | 8 | -3 | 10837
SMILES | BoNT A protease | PriA SSB inh | BoNT F protease | Anthrax LF inh2 | Bead autofluor
CCOC(=O)C1(C)C(=NNc2ccc(S(N)(=O)=O)cc2)C(=O)C(=O)N1c1ccccc1 (stereo not drawn) | . | 5 | . | . | .
CCOc1ccc(N2CCn3c2nn(CC(=O)Nc2cccc(C(F)(F)F)c2)c(=O)c3=O)cc1 | . | -9 | . | . | .
O=C(NNC(=O)c1ccco1)c1cccc([N+](=O)[O-])c1 | -1 | -6 | 38* | 2 | 4513
CCCN(CCC)C(=S)NC(=O)c1ccc(Cl)cc1Cl | 1 | -33 | 3 | 2 | 21981*
CC(=NNS(=O)(=O)c1ccccc1)c1ccc2c(c1)OCO2 | . | -5 | . | . | .
O=C(NC1CCCCC1)C(c1ccccn1)N(C(=O)Cc1cccs1)c1ccc(Cl)cc1 (stereo not drawn) | -1 | -8 | 1 | -2 | 10088
CCCCNC(=O)c1ccc(CNc2c(N3CCC(C(=O)OCC)CC3)c(=O)c2=O)cc1 | 0 | -11 | -4 | -4 | 23374*!
O=C(COC(=O)c1ccc(Br)o1)Nc1nc2ccccc2s1 | 0 | -4 | -3 | -1 | 16288*
CCOc1ncccc1C(=O)N1CCC[C@H](Cc2nc(-c3cnccn3)no2)C1 | . | -6 | . | . | .
O=C(Cc1nc(-c2ccccc2)cs1)Nc1ccccc1 | . | -1 | . | . | .
CCNC(=O)COc1cccc2ccccc12 | -1 | -9 | 0 | -1 | 21317*
CCC(=O)N1CCN(c2ccc(Cl)cc2NC(=O)c2ccc(Br)o2)CC1 | 2 | -9 | 1 | 1 | 22198*
O=C(CCCN1C(=O)c2ccccc2C1=O)NCc1cccnc1 | -1 | -7 | -3 | -4 | 22861*
OCCSc1c(F)c(SCCO)c(SCCO)c(F)c1SCCO | 0 | -28 | 2 | 0 | 23508*
Cc1ccc(Sc2ncccc2[N+](=O)[O-])cc1 | -5 | 36 | -16 | 15 | 4399
